# Source: publication PMC7862700, “An all-to-all approach to the identification of sequence-specific readers for epigenetic DNA modifications on cytosine”
# Key:
# Assay in all cases: DAPPL (digital affinity profiling via proximity ligation, sequencing); 10 mM Tris-HCl pH 7.5, 50 mM NaCl, 1 mM DTT, 4% glycerol, room temperature, 30 min; GST-TFs on glutathione beads, 16-mer random dsDNA library, 0.1% formaldehyde crosslink after washing; high values mean tight binding
# FLI1 = target: T1, FLI1 (Homo sapiens, UniProt Q01543 1-452); conditions: protein: recombinant; tags: N-terminal GST; dsDNA, one strand shown
# T1 sequence: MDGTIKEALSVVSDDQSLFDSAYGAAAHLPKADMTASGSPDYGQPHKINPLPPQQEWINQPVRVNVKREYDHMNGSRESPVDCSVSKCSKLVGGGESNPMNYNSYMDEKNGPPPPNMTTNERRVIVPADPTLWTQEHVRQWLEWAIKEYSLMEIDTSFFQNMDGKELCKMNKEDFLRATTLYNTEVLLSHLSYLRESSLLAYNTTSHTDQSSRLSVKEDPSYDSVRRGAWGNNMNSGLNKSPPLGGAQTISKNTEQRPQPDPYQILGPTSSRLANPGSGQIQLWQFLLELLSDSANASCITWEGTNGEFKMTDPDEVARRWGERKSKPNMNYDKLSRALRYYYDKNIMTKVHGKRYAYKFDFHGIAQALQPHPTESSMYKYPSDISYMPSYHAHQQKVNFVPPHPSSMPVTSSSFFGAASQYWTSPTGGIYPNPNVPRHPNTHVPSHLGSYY
# Procedure, shortened: (§1)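 Each value of binding signal is a hexamer's read frequency for a factor divided by the same hexamer's frequency in the tag-only sample. Barcoded, bead-captured GST fusions of human transcription factors made in yeast were pooled with that sample and incubated with 200 nmole of a random double-stranded 16-mer DNA library in Tris/NaCl/DTT/glycerol buffer at room temperature for 30 min. Washing, 0.1% formaldehyde crosslinking, proximity ligation, PCR and Illumina NextSeq500 sequencing followed.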
# ELK1 = target: T2, ELK1 (Homo sapiens, UniProt P19419 1-428); conditions: protein: recombinant; tags: N-terminal GST; dsDNA, one strand shown
# T2 sequence: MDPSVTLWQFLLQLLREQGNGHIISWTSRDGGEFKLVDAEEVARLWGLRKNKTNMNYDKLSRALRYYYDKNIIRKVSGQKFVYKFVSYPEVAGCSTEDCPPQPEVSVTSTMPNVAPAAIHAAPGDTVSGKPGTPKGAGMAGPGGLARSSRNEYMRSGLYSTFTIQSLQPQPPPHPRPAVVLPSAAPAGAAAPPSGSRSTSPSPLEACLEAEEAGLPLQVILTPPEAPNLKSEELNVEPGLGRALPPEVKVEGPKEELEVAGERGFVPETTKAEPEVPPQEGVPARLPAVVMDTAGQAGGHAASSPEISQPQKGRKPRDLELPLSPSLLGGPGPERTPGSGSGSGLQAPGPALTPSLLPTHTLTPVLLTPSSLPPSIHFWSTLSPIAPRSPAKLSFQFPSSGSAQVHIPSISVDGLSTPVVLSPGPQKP
# Procedure, shortened: as §1
# GABPA = target: T3, GABPA (Homo sapiens, UniProt Q06546 1-454); conditions: protein: recombinant; tags: N-terminal GST; dsDNA, one strand shown
# T3 sequence: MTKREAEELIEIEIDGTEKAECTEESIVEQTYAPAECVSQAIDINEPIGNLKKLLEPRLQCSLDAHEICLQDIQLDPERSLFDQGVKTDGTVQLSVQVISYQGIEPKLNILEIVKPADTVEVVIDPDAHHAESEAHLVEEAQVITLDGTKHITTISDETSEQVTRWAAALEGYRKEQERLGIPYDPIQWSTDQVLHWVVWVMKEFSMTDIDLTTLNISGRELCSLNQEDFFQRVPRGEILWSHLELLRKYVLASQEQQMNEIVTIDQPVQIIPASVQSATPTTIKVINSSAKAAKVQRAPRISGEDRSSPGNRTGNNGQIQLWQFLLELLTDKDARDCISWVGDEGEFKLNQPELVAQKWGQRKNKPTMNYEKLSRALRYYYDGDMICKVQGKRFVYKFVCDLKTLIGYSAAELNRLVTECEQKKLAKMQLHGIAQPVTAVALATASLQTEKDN
# Procedure, shortened: as §1
# ERG = target: T4, ERG (Homo sapiens, UniProt P11308 1-479); conditions: protein: recombinant; tags: N-terminal GST; dsDNA, one strand shown
# T4 sequence: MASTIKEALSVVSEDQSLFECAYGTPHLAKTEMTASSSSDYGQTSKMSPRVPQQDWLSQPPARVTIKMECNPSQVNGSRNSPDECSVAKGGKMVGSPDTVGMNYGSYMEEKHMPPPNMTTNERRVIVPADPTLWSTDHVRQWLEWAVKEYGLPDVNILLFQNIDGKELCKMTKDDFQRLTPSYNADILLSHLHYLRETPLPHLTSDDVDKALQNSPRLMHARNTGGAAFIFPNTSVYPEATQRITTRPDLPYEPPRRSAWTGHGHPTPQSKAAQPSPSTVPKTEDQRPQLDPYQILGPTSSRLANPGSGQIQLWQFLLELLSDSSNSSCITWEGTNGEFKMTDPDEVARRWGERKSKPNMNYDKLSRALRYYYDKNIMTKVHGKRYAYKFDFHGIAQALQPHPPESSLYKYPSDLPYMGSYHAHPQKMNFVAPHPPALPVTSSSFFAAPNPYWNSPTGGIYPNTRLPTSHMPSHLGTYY
# Procedure, shortened: as §1
# ELF1 = ELF1 (Homo sapiens, UniProt P32519 1-619); conditions: protein: recombinant; tags: N-terminal GST; dsDNA, one strand shown
# Chain of ELF1 (P32519 whole entry): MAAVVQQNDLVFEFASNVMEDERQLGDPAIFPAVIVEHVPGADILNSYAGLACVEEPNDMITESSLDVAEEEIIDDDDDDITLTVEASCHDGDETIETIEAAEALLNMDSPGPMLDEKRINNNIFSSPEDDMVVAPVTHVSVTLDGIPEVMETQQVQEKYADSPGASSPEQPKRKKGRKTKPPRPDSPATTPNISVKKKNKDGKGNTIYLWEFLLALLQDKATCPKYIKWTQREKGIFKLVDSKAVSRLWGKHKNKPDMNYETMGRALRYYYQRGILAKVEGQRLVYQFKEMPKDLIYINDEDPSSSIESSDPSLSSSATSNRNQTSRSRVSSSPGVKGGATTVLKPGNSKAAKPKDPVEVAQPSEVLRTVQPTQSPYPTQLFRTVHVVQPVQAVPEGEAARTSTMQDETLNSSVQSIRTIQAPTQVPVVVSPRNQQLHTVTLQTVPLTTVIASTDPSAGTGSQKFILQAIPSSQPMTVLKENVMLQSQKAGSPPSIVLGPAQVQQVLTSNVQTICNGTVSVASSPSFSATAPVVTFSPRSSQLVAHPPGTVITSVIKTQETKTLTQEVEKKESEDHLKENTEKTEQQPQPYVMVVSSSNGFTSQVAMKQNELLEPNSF
# Procedure, shortened: as §1
# EHF = target: T5, EHF (Homo sapiens, UniProt Q9NZC4 1-300); conditions: protein: recombinant; tags: N-terminal GST; dsDNA, one strand shown
# T5 sequence: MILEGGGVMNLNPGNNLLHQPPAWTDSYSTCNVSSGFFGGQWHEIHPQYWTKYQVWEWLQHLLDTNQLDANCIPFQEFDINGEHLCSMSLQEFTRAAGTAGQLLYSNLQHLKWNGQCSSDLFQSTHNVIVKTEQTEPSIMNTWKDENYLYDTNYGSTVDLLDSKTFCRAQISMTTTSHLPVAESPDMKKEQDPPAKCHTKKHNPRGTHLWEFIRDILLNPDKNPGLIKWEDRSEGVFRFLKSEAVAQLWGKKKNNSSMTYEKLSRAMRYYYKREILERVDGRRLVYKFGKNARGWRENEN
# Procedure, shortened: as §1
# SPI1 = SPI1 (Homo sapiens, UniProt P17947 1-270); conditions: protein: recombinant; tags: N-terminal GST; dsDNA, one strand shown
# Procedure, shortened: as §1
# SPIB = SPIB (Homo sapiens, UniProt Q01892 1-262); conditions: protein: recombinant; tags: N-terminal GST; dsDNA, one strand shown
# Chain of SPIB (Q01892 whole entry): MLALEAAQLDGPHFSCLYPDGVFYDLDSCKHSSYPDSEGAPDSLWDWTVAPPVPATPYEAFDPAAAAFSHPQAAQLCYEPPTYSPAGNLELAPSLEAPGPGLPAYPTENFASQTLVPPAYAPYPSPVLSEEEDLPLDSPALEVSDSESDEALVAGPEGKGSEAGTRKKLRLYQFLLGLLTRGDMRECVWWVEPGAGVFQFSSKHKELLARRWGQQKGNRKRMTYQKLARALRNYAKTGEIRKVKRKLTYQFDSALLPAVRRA
# Procedure, shortened: as §1
# ELK3 = target: T6, ELK3 (Homo sapiens, UniProt P41970 1-407); conditions: protein: recombinant; tags: N-terminal GST; dsDNA, one strand shown
# T6 sequence: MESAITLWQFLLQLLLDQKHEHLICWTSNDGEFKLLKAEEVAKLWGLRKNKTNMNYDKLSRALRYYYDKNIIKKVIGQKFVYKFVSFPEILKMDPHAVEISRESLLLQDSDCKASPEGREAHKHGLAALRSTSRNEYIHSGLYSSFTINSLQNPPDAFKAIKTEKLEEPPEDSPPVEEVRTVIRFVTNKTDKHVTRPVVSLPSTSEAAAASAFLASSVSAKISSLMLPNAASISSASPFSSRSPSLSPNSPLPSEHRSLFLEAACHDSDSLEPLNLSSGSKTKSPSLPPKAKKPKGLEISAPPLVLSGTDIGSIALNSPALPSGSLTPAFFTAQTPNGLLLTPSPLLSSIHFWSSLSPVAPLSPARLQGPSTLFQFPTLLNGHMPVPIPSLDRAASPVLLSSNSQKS
# Procedure, shortened: as §1
# FEV = target: T7, FEV (Homo sapiens, UniProt Q99581 1-238); conditions: protein: recombinant; tags: N-terminal GST; dsDNA, one strand shown
# T7 sequence: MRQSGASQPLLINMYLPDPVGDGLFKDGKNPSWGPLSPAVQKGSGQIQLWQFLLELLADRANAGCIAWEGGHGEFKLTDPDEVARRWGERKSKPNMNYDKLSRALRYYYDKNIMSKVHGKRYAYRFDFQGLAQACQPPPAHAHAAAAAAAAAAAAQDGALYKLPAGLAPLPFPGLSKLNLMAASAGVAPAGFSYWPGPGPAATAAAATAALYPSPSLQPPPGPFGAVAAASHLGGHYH
# Procedure, shortened: as §1
# ETV5 = ETV5 (Homo sapiens, UniProt P41161 1-510); conditions: protein: recombinant; tags: N-terminal GST; dsDNA, one strand shown
# Chain of ETV5 (P41161 whole entry): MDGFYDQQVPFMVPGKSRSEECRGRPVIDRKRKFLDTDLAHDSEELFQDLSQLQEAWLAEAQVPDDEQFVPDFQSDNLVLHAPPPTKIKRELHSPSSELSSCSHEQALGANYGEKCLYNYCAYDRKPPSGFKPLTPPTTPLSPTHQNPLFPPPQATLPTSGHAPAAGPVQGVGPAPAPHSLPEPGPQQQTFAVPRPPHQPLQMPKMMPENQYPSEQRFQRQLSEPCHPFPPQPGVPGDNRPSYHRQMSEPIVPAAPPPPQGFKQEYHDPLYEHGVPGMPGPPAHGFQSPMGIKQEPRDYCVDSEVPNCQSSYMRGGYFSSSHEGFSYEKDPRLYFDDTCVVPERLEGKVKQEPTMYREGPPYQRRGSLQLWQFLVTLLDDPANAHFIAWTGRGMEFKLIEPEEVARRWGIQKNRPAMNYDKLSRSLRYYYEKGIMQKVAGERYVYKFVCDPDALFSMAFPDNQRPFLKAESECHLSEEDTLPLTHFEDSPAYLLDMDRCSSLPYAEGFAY
# Procedure, shortened: as §1
# HSF1 = HSF1 (Homo sapiens, UniProt Q00613 1-529); conditions: protein: recombinant; tags: N-terminal GST; chain copies: 3; dsDNA, one strand shown
# Chain of HSF1 (Q00613 whole entry): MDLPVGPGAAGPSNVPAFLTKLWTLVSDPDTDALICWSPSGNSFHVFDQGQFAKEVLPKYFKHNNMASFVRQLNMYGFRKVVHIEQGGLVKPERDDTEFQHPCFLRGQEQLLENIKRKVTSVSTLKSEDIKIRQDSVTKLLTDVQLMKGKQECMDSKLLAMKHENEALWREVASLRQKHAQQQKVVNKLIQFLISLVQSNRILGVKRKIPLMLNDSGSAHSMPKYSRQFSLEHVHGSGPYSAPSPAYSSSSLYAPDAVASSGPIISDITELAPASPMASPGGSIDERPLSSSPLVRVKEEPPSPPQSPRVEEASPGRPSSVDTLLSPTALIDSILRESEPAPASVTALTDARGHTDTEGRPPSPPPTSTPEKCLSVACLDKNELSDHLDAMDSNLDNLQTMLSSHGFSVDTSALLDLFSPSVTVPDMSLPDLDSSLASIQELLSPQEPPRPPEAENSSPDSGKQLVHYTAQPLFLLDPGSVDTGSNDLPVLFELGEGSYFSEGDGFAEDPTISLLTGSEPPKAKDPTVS
# Procedure, shortened: as §1
# SPIC = target: T8, SPIC (Homo sapiens, UniProt Q8N5J4 1-248); conditions: protein: recombinant; tags: N-terminal GST; dsDNA, one strand shown
# T8 sequence: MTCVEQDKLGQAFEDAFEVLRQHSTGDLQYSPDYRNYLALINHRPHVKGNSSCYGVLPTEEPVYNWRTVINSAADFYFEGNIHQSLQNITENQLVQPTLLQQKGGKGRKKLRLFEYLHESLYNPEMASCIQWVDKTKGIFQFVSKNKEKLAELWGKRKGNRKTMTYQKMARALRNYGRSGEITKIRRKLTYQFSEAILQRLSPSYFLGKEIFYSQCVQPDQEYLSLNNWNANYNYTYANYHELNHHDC
# Procedure, shortened: as §1
# ELF4 = ELF4 (Homo sapiens, UniProt Q99607 1-663); conditions: protein: recombinant; tags: N-terminal GST; dsDNA, one strand shown
# Chain of ELF4 (Q99607 whole entry): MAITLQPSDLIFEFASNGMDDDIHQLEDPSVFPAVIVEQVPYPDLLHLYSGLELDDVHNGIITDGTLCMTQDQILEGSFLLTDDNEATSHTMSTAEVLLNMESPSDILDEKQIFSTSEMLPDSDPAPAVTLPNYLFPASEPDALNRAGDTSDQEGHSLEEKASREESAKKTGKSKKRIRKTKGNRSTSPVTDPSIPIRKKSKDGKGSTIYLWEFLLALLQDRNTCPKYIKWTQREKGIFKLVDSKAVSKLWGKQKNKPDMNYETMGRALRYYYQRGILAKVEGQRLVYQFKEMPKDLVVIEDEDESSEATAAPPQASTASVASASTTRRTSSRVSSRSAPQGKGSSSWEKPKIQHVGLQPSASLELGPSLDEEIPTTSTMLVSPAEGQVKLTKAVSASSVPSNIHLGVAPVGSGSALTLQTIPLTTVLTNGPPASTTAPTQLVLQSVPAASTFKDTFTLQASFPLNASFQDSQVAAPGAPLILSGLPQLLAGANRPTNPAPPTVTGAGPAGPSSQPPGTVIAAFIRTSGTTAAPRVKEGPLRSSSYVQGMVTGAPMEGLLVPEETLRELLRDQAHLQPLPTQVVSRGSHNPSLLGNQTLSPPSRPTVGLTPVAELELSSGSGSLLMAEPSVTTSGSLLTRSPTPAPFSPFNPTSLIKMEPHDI
# Procedure, shortened: as §1
# ELK4 = target: T9, ELK4 (Homo sapiens, UniProt P28324-2 1-405); conditions: protein: recombinant; tags: N-terminal GST; dsDNA, one strand shown
# T9 sequence: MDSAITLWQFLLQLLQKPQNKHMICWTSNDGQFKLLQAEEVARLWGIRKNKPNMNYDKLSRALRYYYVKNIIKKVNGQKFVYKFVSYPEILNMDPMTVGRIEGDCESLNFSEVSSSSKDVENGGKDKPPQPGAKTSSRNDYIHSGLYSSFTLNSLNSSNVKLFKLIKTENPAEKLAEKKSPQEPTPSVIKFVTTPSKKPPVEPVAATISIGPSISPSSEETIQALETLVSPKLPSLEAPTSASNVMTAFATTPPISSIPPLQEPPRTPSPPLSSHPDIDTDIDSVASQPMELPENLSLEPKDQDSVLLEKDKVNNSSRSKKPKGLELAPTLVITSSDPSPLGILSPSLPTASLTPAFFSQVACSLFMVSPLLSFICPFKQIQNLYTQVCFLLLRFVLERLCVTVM
# Procedure, shortened: as §1
# ETV2 = target: T10, ETV2 (Homo sapiens, UniProt O00321 1-342); conditions: protein: recombinant; tags: N-terminal GST; dsDNA, one strand shown
# T10 sequence: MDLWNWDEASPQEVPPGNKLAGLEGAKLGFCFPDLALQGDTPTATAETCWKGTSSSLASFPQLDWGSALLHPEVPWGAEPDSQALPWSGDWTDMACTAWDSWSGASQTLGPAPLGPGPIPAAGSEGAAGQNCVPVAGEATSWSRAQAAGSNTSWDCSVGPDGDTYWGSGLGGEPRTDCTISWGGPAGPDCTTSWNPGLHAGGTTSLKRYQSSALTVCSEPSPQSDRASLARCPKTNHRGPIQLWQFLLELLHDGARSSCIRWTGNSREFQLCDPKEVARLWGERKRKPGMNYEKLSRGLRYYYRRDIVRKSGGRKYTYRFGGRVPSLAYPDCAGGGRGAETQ
# Procedure, shortened: as §1
# ELF3 = target: T11, ELF3 (Homo sapiens, UniProt P78545 1-371); conditions: protein: recombinant; tags: N-terminal GST; dsDNA, one strand shown
# T11 sequence: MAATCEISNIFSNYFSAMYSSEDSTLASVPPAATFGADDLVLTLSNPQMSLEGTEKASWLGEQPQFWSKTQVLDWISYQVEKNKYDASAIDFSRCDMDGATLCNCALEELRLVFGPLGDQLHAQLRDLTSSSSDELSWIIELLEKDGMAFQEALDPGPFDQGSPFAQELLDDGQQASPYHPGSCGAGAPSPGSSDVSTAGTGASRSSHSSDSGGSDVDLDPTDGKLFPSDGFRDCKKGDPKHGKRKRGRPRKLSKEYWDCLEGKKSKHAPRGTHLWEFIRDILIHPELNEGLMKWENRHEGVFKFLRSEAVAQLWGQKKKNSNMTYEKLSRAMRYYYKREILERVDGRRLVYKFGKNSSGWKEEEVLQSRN
# Procedure, shortened: as §1
# CRX = CRX (Homo sapiens, UniProt O43186 1-299); conditions: protein: recombinant; tags: N-terminal GST; dsDNA, one strand shown
# Chain of CRX (O43186 whole entry): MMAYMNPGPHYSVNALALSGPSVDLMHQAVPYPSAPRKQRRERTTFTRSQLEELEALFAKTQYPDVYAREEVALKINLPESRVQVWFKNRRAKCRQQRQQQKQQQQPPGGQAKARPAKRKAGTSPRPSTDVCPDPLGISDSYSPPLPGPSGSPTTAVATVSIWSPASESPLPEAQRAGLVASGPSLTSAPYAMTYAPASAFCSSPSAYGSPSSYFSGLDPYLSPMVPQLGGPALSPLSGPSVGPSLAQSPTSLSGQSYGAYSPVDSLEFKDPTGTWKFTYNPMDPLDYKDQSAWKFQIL
# Procedure, shortened: as §1
# ETV1 = ETV1 (Homo sapiens, UniProt P50549 1-477); conditions: protein: recombinant; tags: N-terminal GST; dsDNA, one strand shown
# Chain of ETV1 (P50549 whole entry): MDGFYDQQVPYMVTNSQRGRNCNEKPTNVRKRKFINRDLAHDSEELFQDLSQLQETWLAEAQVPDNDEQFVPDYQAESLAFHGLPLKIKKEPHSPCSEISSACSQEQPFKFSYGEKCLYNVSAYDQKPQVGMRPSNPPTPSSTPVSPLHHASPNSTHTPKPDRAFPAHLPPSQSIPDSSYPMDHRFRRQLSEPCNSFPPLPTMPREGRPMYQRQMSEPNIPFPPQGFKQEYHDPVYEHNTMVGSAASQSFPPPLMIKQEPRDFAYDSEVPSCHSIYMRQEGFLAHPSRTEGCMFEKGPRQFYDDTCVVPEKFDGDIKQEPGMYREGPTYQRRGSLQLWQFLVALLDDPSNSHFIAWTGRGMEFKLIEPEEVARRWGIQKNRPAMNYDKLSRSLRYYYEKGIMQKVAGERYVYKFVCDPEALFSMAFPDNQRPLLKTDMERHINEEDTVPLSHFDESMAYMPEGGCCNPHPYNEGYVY
# Procedure, shortened: as §1
sequence,measurement,setting,value
TGGCTT,binding signal,FLI1,"1.27 fold enrichment (6-mer frequency, TF over GST control)"
same,binding signal,ELK1,"1.21 fold enrichment (6-mer frequency, TF over GST control)"
same,binding signal,GABPA,"1.33 fold enrichment (6-mer frequency, TF over GST control)"
same,binding signal,ERG,"1.31 fold enrichment (6-mer frequency, TF over GST control)"
same,binding signal,ELF1,"1.28 fold enrichment (6-mer frequency, TF over GST control)"
same,binding signal,EHF,"1.26 fold enrichment (6-mer frequency, TF over GST control)"
same,binding signal,SPI1,"1.24 fold enrichment (6-mer frequency, TF over GST control)"
same,binding signal,SPIB,"1.26 fold enrichment (6-mer frequency, TF over GST control)"
same,binding signal,ELK3,"1.23 fold enrichment (6-mer frequency, TF over GST control)"
same,binding signal,FEV,"1.34 fold enrichment (6-mer frequency, TF over GST control)"
same,binding signal,ETV5,"1.19 fold enrichment (6-mer frequency, TF over GST control)"
same,binding signal,HSF1,"1.38 fold enrichment (6-mer frequency, TF over GST control)"
same,binding signal,SPIC,"1.34 fold enrichment (6-mer frequency, TF over GST control)"
same,binding signal,ELF4,"1.28 fold enrichment (6-mer frequency, TF over GST control)"
same,binding signal,ELK4,"1.23 fold enrichment (6-mer frequency, TF over GST control)"
same,binding signal,ETV2,"1.3 fold enrichment (6-mer frequency, TF over GST control)"
same,binding signal,ELF3,"1.32 fold enrichment (6-mer frequency, TF over GST control)"
same,binding signal,CRX,"1.75 fold enrichment (6-mer frequency, TF over GST control)"
same,binding signal,ETV1,"1.1 fold enrichment (6-mer frequency, TF over GST control)"
